Reference: PubChem BioAssay (NCI)
Compounds without any hit were thinned out: in the full panel of roughly 83,000, 20% have a hit.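 Assay: single dose, 48 h. Readout: percent growth (0 = no net growth; negative = cell death). Active: <10.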 A number with no mark means an inactive call. Active and inactive are the calls of the source.

What follows are compounds tested on MDA-MB-468 breast (assay: NCI-60 one-dose screen, 48 h (100 = growth as untreated, 0 = no growth, -100 = all killed)). Conditions: 10 µM unless noted.

SMILES | growth
O=C(C[n+]1cccc2cc(Cl)ccc21)c1ccc2c(c1)CCCC2 | 9.66% (active)
N#CC1C(C#N)C2c3ccccc3C=CN2C1C(=O)c1ccc(Br)cc1 (stereo not given) | 99.6%
COc1cc(OC)cc(C2CC(=O)Nc3c2c(C)nn3-c2nc3ccccc3[nH]2)c1 (stereo not given) | 46.6%
CCOC(=O)c1ccc2[nH]c(O)c(C(=Nc3ccc(N(C)C(=O)CN4CCN(C)CC4)cc3)c3ccccc3)c2c1 | -84.4% (active)
Cc1c(O)cc(-c2cnc(N/N=C\c3ccc(Cl)cc3)s2)c(O)c1C | 76%
CC1=NC2=NC(=O)/C(=C3/N=C(C)C=C(c4ccccc4)N3N)NN2C(c2ccccc2)=C1 | 109%
NC(=O)c1ccc[n+](CC(=O)N2CCN(c3cc4c(cc3F)c(=O)c(C(=O)O)cn4C3CC3)CC2)c1 | 87.2%
COc1ccccc1CNCCCN1C(=O)c2ccc3c4c(ccc(c24)C1=O)C(=O)N(CCCNCCNCCCN)C3=O | -56.2% (active)
CC(=O)n1nc(C(=O)OC(C)(C)C)c2cc(F)c(F)cc21 | 97.4%
CN(CCC#N)c1ccc(/C=C(\C#N)c2cccc(C(F)(F)F)c2)cc1 | 23.4%
CC(C)C1=NOC(=O)C1=Cc1cn(-c2ccco2)nc1-c1ccccc1 | 54%
C1=C[C@H]2O[C@@H]1c1ccc3[nH]ccc3c12 | 76.2%
CCOC(=O)c1nc2c3ccccc3ccn2c1C(=O)OC | 92.1%
Cc1ccc(Cl)cc1N1C(=O)CC(Sc2ccccc2N)C1=O (stereo not given) | 108%
CCCCn1c(C)nc2cc(Nc3nc(N4CCCCC4)nc4nc[nH]c34)ccc21 | 36.1%
O=[N+]([O-])c1ccc(-c2nnc(SCc3ccc(O)c4ncccc34)n2-c2ccccc2)cc1 | 19.9%
c1ccc(C2=NN[C@H](c3cn(-c4ccccc4)nc3-c3ccccc3)C2)cc1 | 28.2%
NCCn1cc(-c2nc(-c3c[nH]c4ncccc34)cs2)c2cc(Br)ccc21 | 66%
Cc1cc(C)c(C(=O)c2cccs2)c(C)c1 | 105%
CCCCCc1c(C)[nH]c(/C=c2\[nH]/c(=C3/C=c4ccccc4=N3)cc2OC)c1C | -63.8% (active)

SMILES | growth
CN1/C(=C/C=C/c2n(Cc3ccc4ccccc4c3)c(Cl)c(Cl)[n+]2Cc2ccc3ccccc3c2)Oc2ccccc21 | -56.7% (active)
CC(C)(C)n1cc(-c2ccnc(NCCCNS(=O)(=O)c3cccc4ccccc34)c2)c(-c2cccc(F)c2)n1 | 52.5%
Nc1n[nH]c2cc(F)c([C@@H]3Nc4c(F)cc5[nH]ncc5c4[C@H]4C5CCC(C5)[C@@H]34)cc12 (stereo not given in full) | -0.149% (active)
CCN(CCCCCCCCCCN1CC(=O)N(CCCCCCCCCCN(CC)Cc2ccccc2OC)CC1=O)Cc1ccccc1OC | -87.8% (active)
OC(c1cc2cc(Cl)c(Cl)cc2c2cc(C(F)(F)F)ccc12)C1CCCCN1 (stereo not given) | -92.2% (active)
NCCNc1nc2ccccc2c2c(=O)c3cccc(F)c3sc12 | 70.6%
COc1ccc(-n2c(C(O)c3ccccc3)n[nH]c2=S)cc1 (stereo not given) | 98.6%
S=C=Nc1ccc2ccccc2c1 | 97.3%
Cc1cccc2c(N)c3ccccc3nc12 | -60.5% (active)
Nc1n[nH]c2ccc([C@@H]3Nc4cc5c(cc4[C@H]4C6CCC(C6)[C@@H]34)C(=O)NC5)cc12 (stereo not given in full) | -9.96% (active)
COc1ccc(C/C(C)=C(/c2ccc(OCCN3CCCCC3)cc2)c2ccc(OC(=O)NCc3ccccc3)cc2)cc1 | -82.7% (active)
CC/C=C\C[C@@H](O)C/C=C1/C(=O)C=C[C@H]1C/C=C\CCCC(=O)OC | 15.9%
CC/C=C\C[C@H](O)C/C=C1/C(=O)C=C[C@@H]1C/C=C\CCCC(N)=O | -33.1% (active)
Cn1cc(-c2csc(-c3cn(CCN)c4ccc(Br)cc34)n2)c2cccnc21 | 28.6%
O=S(=O)(Cc1ccccc1)c1nc2ccccc2s1 | 76.8%
Oc1ccc(O)cc1 | 96.7%
COc1ccc(-c2nc(SCCC(C)C)nc(Nc3ccc(F)c(Cl)c3)c2C#N)cc1 | 71.5%
CCOC(=O)c1cc2c(n1Cc1ccccc1)-c1oncc1CCC2 | 60.2%
O=C(/C=C(O)/C=C/c1ccc(SC(F)(F)F)cc1)/C=C/c1ccc(SC(F)(F)F)cc1 | 100%
COc1ccc(/C(C)=C(\c2ccc(Cl)cc2)c2ccc(OCCN3CCCC3)cc2)cc1F | 37.5%
